The results in this text go back to PubChem BioAssay (NCI).

Some test systems named below: RPMI-8226 leukemia; OVCAR-8 ovarian; OVCAR-5 ovarian; OVCAR-4 ovarian; SK-OV-3 ovarian; IGROV1 ovarian; OVCAR-3 ovarian; HS 578T breast; NCI/ADR-RES ovarian; T-47D breast; BT-549 breast; MDA-MB-435 melanoma; SW-620 colon; MCF7 breast; HCT-116 colon; HCC-2998 colon; KM12 colon.
Holding throughout (experiment): NCI-60 one-dose screen, 48 h (100 = growth as untreated, 0 = no growth, -100 = all killed)
Holding throughout (conditions): 10 µM unless noted

This is part of a sample that, as a whole, favours compounds with a hit. Of some 83,000 tested, about 20% had one in any assay.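 How to read the values: 0–100, growth inhibition (40 = 60% inhibited); 0, no net growth; -100 to 0, cell death (-40 = 40% of starting cells died; -100 = all dead).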 Unmarked numbers belong to inactive results. Activity calls are given as the source filed them. The calls were made as follows: active = growth percent below 10; inactive = the rest.

As to `CCC1S/C(=N\N=C(/C)c2ccc[nH]2)N(c2ccccc2)C1=O` (stereo not drawn), the growth in the assay on RPMI-8226 leukemia is 57.5%; in the assay with OVCAR-8 ovarian, 90.2%; in the assay on OVCAR-5 ovarian, 99.3%; in the assay on OVCAR-4 ovarian, 104%; in the assay with SK-OV-3 ovarian, 123%; with IGROV1 ovarian, -48.7% (active). Further, the growth in the assay on OVCAR-3 ovarian is 89.7%; in the assay with HS 578T breast, 124%; with NCI/ADR-RES ovarian it was 85.2%; in the assay with T-47D breast, 122%; with BT-549 breast, 126%; in the assay on MDA-MB-435 melanoma, 104%. The growth was 92.8% with SW-620 colon; 117% with MCF7 breast; 91.6% with HCT-116 colon; 104% with HCC-2998 colon; 112% in the assay on KM12 colon.

With `C=C1C(=O)O[C@H]2[C@H]1CC/C(C=Nc1c(N)cc(F)cc1Br)=C\CC[C@@]1(C)O[C@@H]21`, the growth is 12.8% in the assay on RPMI-8226 leukemia; 78.4% in the assay on OVCAR-8 ovarian; 103% in the assay on OVCAR-5 ovarian; 105% with OVCAR-4 ovarian; 87.3% in the assay on SK-OV-3 ovarian; 60.4% in the assay on IGROV1 ovarian. Further, the growth is 50.9% in the assay on OVCAR-3 ovarian; 90.2% in the assay with HS 578T breast; 109% in the assay with NCI/ADR-RES ovarian; 50% with T-47D breast; 84.8% with BT-549 breast; 83.2% in the assay with MDA-MB-435 melanoma. Besides, the growth with SW-620 colon was 26.5%; with MCF7 breast, 24.4%; in the assay with HCT-116 colon, 48.2%; with HCC-2998 colon it was 109%; in the assay on KM12 colon, 98.8%.

For the compound `COC(=O)c1ccc2c(c1)NC(=O)[C@@H]1CCCN21`, the growth in the assay on RPMI-8226 leukemia is 96.6%; with OVCAR-8 ovarian, 97.5%; in the assay with OVCAR-5 ovarian, 112%; in the assay on OVCAR-4 ovarian, 88.4%; with SK-OV-3 ovarian, 95.2%; in the assay on IGROV1 ovarian, 101%. For the same compound, the growth was 102% in the assay with OVCAR-3 ovarian; 105% in the assay on HS 578T breast; 100% with NCI/ADR-RES ovarian; 86.3% in the assay with T-47D breast; 87.2% in the assay on BT-549 breast; 100% with MDA-MB-435 melanoma. Further, the growth in the assay on SW-620 colon is 96.8%; in the assay with MCF7 breast, 73.9%; in the assay on HCT-116 colon it was 93.8%; in the assay with HCC-2998 colon, 109%; in the assay on KM12 colon it was 101%.

As for `CC1(C)Cc2c(Br)c(Br)c(Br)c(OCC(O)CN3CCOCC3)c2O1` (stereo not drawn), the growth is 20.8% in the assay with RPMI-8226 leukemia; 88.9% with OVCAR-8 ovarian; 99.7% with OVCAR-5 ovarian; 99.5% with OVCAR-4 ovarian; 110% in the assay with SK-OV-3 ovarian; -83.4% (active) in the assay with IGROV1 ovarian. Further, the growth with OVCAR-3 ovarian was 57%; in the assay with HS 578T breast, 98.1%; in the assay on NCI/ADR-RES ovarian it was 81.2%; in the assay with T-47D breast, 108%; in the assay with BT-549 breast, 78%; with MDA-MB-435 melanoma it was 87.5%. Further, the growth is 94.5% in the assay with SW-620 colon; 114% in the assay on MCF7 breast; 77.9% in the assay on HCT-116 colon; 95.9% in the assay on HCC-2998 colon; 95% in the assay with KM12 colon.

As to `C=CCn1c(SCC(=O)Nc2ccc(C(=O)/C=C/c3cc(OC)c(OC)c(OC)c3)cc2)nnc1-c1ccc(Cl)cc1`, the growth in the assay on RPMI-8226 leukemia was -21.6% (active); in the assay on OVCAR-8 ovarian it was 7.91% (active); in the assay on OVCAR-5 ovarian, 88.9%; with OVCAR-4 ovarian it was 37.3%; in the assay on SK-OV-3 ovarian, 51.4%; in the assay on IGROV1 ovarian it was 14.3%. Besides, the growth in the assay on OVCAR-3 ovarian was -41.9% (active); in the assay with HS 578T breast it was 48.6%; in the assay on NCI/ADR-RES ovarian it was 41.3%; in the assay on T-47D breast, 18.1%; in the assay on BT-549 breast it was 10.4%; in the assay on MDA-MB-435 melanoma it was 5.58% (active). In addition, the growth was 11.8% with SW-620 colon; -3.5% (active) with MCF7 breast; -62.2% (active) in the assay with HCT-116 colon; -8.4% (active) with HCC-2998 colon; 9.43% (active) with KM12 colon.

On to `COc1ccccc1C(=O)/C=C/c1cc2cccc(OC)c2[nH]c1=O`, for which the growth in the assay with RPMI-8226 leukemia is -14.5% (active); in the assay on OVCAR-8 ovarian, -5.37% (active); in the assay on OVCAR-5 ovarian, 13.1%; with OVCAR-4 ovarian, 15.4%; in the assay with SK-OV-3 ovarian it was 16.3%; with IGROV1 ovarian it was 2.88% (active). In addition, the growth was -9.01% (active) in the assay with OVCAR-3 ovarian; 39.3% in the assay on HS 578T breast; 3.01% (active) in the assay on NCI/ADR-RES ovarian; 11.3% in the assay on T-47D breast; -3.55% (active) in the assay with BT-549 breast; 6.42% (active) in the assay on MDA-MB-435 melanoma. For the same compound, the growth is -6.28% (active) with SW-620 colon; 13.4% in the assay with MCF7 breast; -15% (active) in the assay on HCT-116 colon; -84.7% (active) in the assay on HCC-2998 colon; -49.1% (active) with KM12 colon.

`Nc1c(C(=O)Nc2ccccc2Cl)sc2nc3c(cc12)CN(Cc1ccccc1)CC3`: the growth in the assay on RPMI-8226 leukemia was 103%; in the assay on OVCAR-8 ovarian, 118%; in the assay on OVCAR-5 ovarian, 95.5%; in the assay with OVCAR-4 ovarian it was 113%; in the assay on SK-OV-3 ovarian it was 91.2%; in the assay on IGROV1 ovarian, 87.5%. Besides, the growth in the assay on OVCAR-3 ovarian was 85.1%; in the assay with HS 578T breast, 108%; in the assay on NCI/ADR-RES ovarian, 99.8%; in the assay on T-47D breast, 87.8%; in the assay on BT-549 breast it was 93.8%; in the assay on MDA-MB-435 melanoma, 107%. The growth was 94.1% with SW-620 colon; 92.9% with MCF7 breast; 103% in the assay with HCT-116 colon; 96.5% in the assay on HCC-2998 colon; 96.1% in the assay with KM12 colon.

In the case of `N#CC(C#N)=C1NC(c2ccccc2)=C(c2ccccc2)C(c2ccccc2Cl)=C1C#N`, the growth with RPMI-8226 leukemia was 113%; with OVCAR-8 ovarian, 88.1%; in the assay on OVCAR-5 ovarian, 105%; in the assay with OVCAR-4 ovarian, 117%; with SK-OV-3 ovarian, 103%; in the assay on IGROV1 ovarian, 108%. Besides, the growth is 108% in the assay with OVCAR-3 ovarian; 120% in the assay on HS 578T breast; 96% in the assay on NCI/ADR-RES ovarian; 102% in the assay with T-47D breast; 86.2% in the assay on BT-549 breast; 114% in the assay with MDA-MB-435 melanoma. The growth was 110% with SW-620 colon; 97.1% in the assay on MCF7 breast; 94.1% in the assay on HCT-116 colon; 99.5% in the assay with HCC-2998 colon; 113% with KM12 colon.

As for `Cc1nc2sc(C(=O)Nc3cccc4ccccc34)c(N)c2cc1C(C)O` (stereo not drawn), the growth is 18% with RPMI-8226 leukemia; 16.2% in the assay on OVCAR-8 ovarian; 40.7% in the assay on OVCAR-5 ovarian; 55.5% with OVCAR-4 ovarian; 32.1% in the assay with SK-OV-3 ovarian; 31.7% in the assay on IGROV1 ovarian. The growth was 3.11% (active) with OVCAR-3 ovarian; 32.3% in the assay on HS 578T breast; -1.67% (active) in the assay with NCI/ADR-RES ovarian; 49.4% in the assay on T-47D breast; 26.2% in the assay with BT-549 breast; -33.7% (active) with MDA-MB-435 melanoma. The growth in the assay with SW-620 colon is 30.5%; in the assay with MCF7 breast, 17.8%; in the assay on HCT-116 colon it was 8.51% (active); with HCC-2998 colon, 15.7%; in the assay on KM12 colon, 18.2%.
